Measured values published in PubChem BioAssay (Tox21).
Records with an inconclusive call do not appear. Values without a mark were called inactive. Activity calls are given as the source filed them. Calls follow the shape of the dose curve; as a rule, active = well fitted cell-killing curve with a large enough effect in the repeat runs; inconclusive = weak or mixed curves, or effect the other way; inactive = flat fitted curve, though single readings scatter.

Assay: qHTS assay to identify small molecule agonists of the constitutive androstane receptor (CAR) signaling pathway - cell viability counter screen (AID 1224836); also: nearly all actives have a fitted effect of over 45% in size
Conditions: HepG2-CYP2B6-hCAR viability, CellTiter-Fluor, 23 h, PK11195 added to every well; series mostly up to 92.4 µM; viability change, negative = cytotoxic: at the top concentration
Text: U.S. Tox21 Program National Center for Advancing Translational Sciences [NCATS] NIH Chemical Genomics Center [NCGC] U.S. Environmental Protection Agency [EPA] National Institutes of Environmental Health Sciences [NIEHS] National Toxicology Program [NTP] U.S. Food and Drug Administration [FDA] Tox21 Assay Overview: The constitutive androstane receptor (CAR) is a nuclear receptor which regulates multiple drug metabolizing enzymes (DMEs) and transporters. Activating CAR will generally increase the transcription and subsequent translation of CYP2B6 and CYP3A4. These two DMEs represent about 50% of the drug metabolizing potential in the body. […] Recently, there have also been studies performed indicating CARs role in energy metabolism and cancer therapy. Therefore, inducing CARs activity could have a potential effect on diabetes and cancer. Identifying environmental toxins and compounds which modulate CAR, through the use of the Tox21 10K compound collection, will be an important step in determining the toxicity and potential therapeutic effects these factors will have on the human body. To differentiate true CAR agonists from cytotoxic substances, the assay is multiplexed with a cell viability assay.
Tox21 Assay Protocol Summary: A double-stable (hCAR and CYP2B6-2.2kb) transfected cell line, derived from human hepatoma (HepG2) cells, was utilized for the duration of the quantitative high-throughput screens. The HepG2-CYP2B6-hCAR cells were dispensed at 2500 cells/4 uL/well in 1536-well white solid bottom plates using a Multidrop Combi. After the assay plates were incubated at 37 C/5% CO2 for 4 hrs, 23 nL of compounds at 15 concentrations (from 5-48 columns) or positive control (from 1 to 4 columns) were transferred to the assay plates using a Pintool station. One uL of PK11195 (final concentration = 0.75 uM) was added, using a Flying Reagent Dispenser, inside each well. After a 23 hr incubation period at 37 C/5% CO2, 1 uL of CellTiter-Fluor reagent was added into each well of the assay plates using a Flying Reagent Dispenser. The fluorescence intensity in the plates was then measured using a ViewLux plate reader.
% is scaled to controls: 0 for no effect and ±100 for the full control effect; potency is read from the fitted curve at half-maximal effect.

Compound	Potency	viability change, negative = cytotoxic
O=C(O)c1cccc(C(=O)O)c1	inactive	
Oc1ccc(Cl)cc1Cc1cc(Cl)ccc1O		-22.2% [at 42.5 µM]
CC(C)(C)c1ccc(O)c(C(C)(C)C)c1		-15.7%
CCCCN(CCO)CCCC		1.35%
CC(C)(C)c1ccccc1		-0.505%
CN1C(=O)c2ccc([N+](=O)[O-])cc2C1=O		-3.73%
CCn1c2ccccc2c2cc(N)ccc21	inactive	
CC(=O)O[C@]1(C(C)=O)CC[C@H]2[C@@H]3C[C@H](C)C4=CC(=O)CC[C@]4(C)[C@H]3CC[C@@]21C		2.75% [at 42.5 µM]
Cc1cccc([N+](=O)[O-])c1C(=O)O		0.902%
CC(=O)Nc1ccc(C(=O)CCl)cc1		-11.9%
CCCCCCCCCCCCCCCCCl		-1.15% [at 19 µM]
CO[Si](OC)(OC)c1ccccc1		-13.4%
CC(=O)CC(=O)Nc1ccc2[nH]c(=O)[nH]c2c1		-1.06%
O=C(OCc1ccccc1)c1ccc(O)cc1	inactive	
CC(C)(c1ccccc1)c1ccc(Nc2ccc(C(C)(C)c3ccccc3)cc2)cc1	inactive	
CCCCCCCCCCCCc1ccccc1O		3.24%
NC(N)=NC(=O)Cc1c(Cl)cccc1Cl		-20.4% [at 42.5 µM]
COC(c1ccccc1)(c1ccccc1)[C@H](Oc1nc(C)cc(C)n1)C(=O)O		-11.9% [at 42.5 µM]
CC(C)(C)NCC(O)c1cc(O)cc(O)c1 (stereo not given)		2.2% [at 42.5 µM]
CN(C)c1ccc(C(=C2C=CC(=[N+](C)C)C=C2)c2ccccc2)cc1	11.9 µM (active) [middle of 4 runs]	

Compound	Potency	viability change, negative = cytotoxic
Cc1scc2c1N(C(=O)CN1CCN(C)CC1)c1ccccc1NC2=O		0.387% [at 42.5 µM]
Nc1cc(S(=O)(=O)O)cc2cc(S(=O)(=O)O)cc(O)c12		-13.3%
CCCCC(CC)COC(=O)CC(C(=O)OCC(CC)CCCC)S(=O)(=O)O (stereo not given)		-12.9%
CCn1cc(C(=O)O)c(=O)c2cc(F)c(N3CCNC(C)C3)c(F)c21 (stereo not given)		5.45% [at 42.5 µM]
CC(=O)N[C@@H](CS)C(=O)O	inactive	
NC(Cc1ccc(Cl)cc1)C(=O)O (stereo not given)		1.54% [at 0.349 µM]
CCCCOCCOC(=O)c1ccccc1C(=O)OCCOCCCC	inactive	
COc1ccc(CCN(C)CCCC(C#N)(c2ccc(OC)c(OC)c2)C(C)C)cc1OC (stereo not given)	48.5 µM (active)	
O=C(O)c1cn(-c2ccc(F)cc2)c2cc(N3CCNCC3)c(F)cc2c1=O	inactive	
CC(C)C(=O)c1c(C(C)C)nn2ccccc12		10.6% [at 42.5 µM]
CCC(C)(C)C(=O)O[C@H]1C[C@@H](C)C=C2C=C[C@H](C)[C@H](CC[C@@H]3C[C@@H](O)CC(=O)O3)[C@H]21	inactive	
CC(N)=O		3.97% [at 240 µM]
CCCC(=O)c1ccccc1		3.24%
OCCN1CCNCC1	inactive	
C=C(C)C1CC=C(C)C(OC(C)=O)C1 (stereo not given)	inactive	
CCN(CC)C(=O)Nc1ccc(OCC(O)CNC(C)(C)C)c(C(C)=O)c1 (stereo not given)		3.4% [at 42.5 µM]
COC(=O)/C=C/c1ccccc1	inactive	
OCC(CO)N[C@H]1C[C@](O)(CO)[C@@H](O)[C@H](O)[C@H]1O		25.1% [at 42.5 µM]
CC[C@@H](N)CO		8.56%
NCCCCCC(=O)O		7.09% [at 42.5 µM]
